Most compounds without a hit are left out; they make up all but 3.2% or so of the library.
GLP1R inv ag = inverse agonists of human GLP-1 receptor; P43220; HEK293 GLP-1R CRE-luciferase, luminescence, 24 h; GLP-1R form is constitutively active; Potency, µM (series often up to 38.3 µM), actives largely listed as inhibitors; 410,000 compounds, 1.6% hits; also: nearly all actives have a fitted effect of over 55% in size
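Luminescence readout: a drop in cAMP-driven luciferase signal flags inverse agonism at a constitutively active GLP-1R stably expressed in HEK293. Compound exposure lasted 24 hr at 37 deg C, 5% CO2.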
ClpP mod = qHTS Assay for Activators of ClpP; purified B. subtilis ClpP, FRET peptide cleavage, 20 min; Potency, µM (doses to about 57.5 µM); ATP-dependent Clp protease proteolytic subunit (Bacillus subtilis (strain 168)), P80244; 340,000 compounds, 1.9% hits; active = well fitted falling curve with a large enough effect; inconclusive = small, poorly fitted or top-dose-only effect; inactive = no such curve, though single readings can be large or run the other way; also: the source files actives as falling curves though it sought activators and does not explain the sign; nearly all actives have a fitted effect of over 65% in size
Target sequence (P80244 whole entry, looked up): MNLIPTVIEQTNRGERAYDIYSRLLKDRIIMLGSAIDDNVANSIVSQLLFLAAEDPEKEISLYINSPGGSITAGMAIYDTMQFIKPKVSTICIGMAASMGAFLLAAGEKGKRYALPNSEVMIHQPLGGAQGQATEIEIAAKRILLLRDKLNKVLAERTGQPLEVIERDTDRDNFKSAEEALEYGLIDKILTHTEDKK
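Buffer: 100 mM Tris/HCl pH8, 100 mM KCl, 0.05% low protease BSA, 2.5% glycerol, 0.01% Tween-20. ClpP 10 microg/mL final; 20 min RT; delta FRET normalized to ADEP and DMSO controls.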
GLP-1R agonist = activates the human GLP-1 receptor. P43220. HEK293 GLP-1R CRE-luciferase, luminescence, 4-6 h; cells express a hypersensitive GLP-1R form. Potency, µM (doses to about 45.6 µM), actives largely listed as activators. 380,000 compounds, 0.007% hits
HEK293 tox = cytotoxicity in counter-screen for GLP-1R inverse agonists | HEK293 cAMP-luciferase reporter cells, luminescence, 24 h | Potency, µM (series often up to 38.3 µM), hits mostly inhibitors | 410,000 compounds, 0.13% hits | AID 624418;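 also: loss of luciferase light is scored as toxicity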
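MLSMR compounds, 24 hr on cells at 37 deg C/5% CO2; luminescence after luciferase reagent (12 min RT). Inhibition counted as the undesired cytotoxic outcome.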
ClpP validation = Bacillus subtilis ClpP inhibition, validated hit | shares compounds with ClpP mod | purified B. subtilis ClpP, FRET-FV substrate cleavage, 20 min | Potency, µM (titrated, usually from 57.5 µM), actives largely listed as inhibitors | 470 compounds, 40% hits; also: nearly all actives have a fitted effect of over 70% in size
Hits are given with their value. Unless noted, calls follow the shape of the dose curve; as a rule, active = well fitted curve in the direction sought with a large enough effect; inconclusive = small, poorly fitted or top-dose-only effect, or another doubt; inactive = no such curve, though single readings can be large; an effect the other way counts as inactive or inconclusive.

How did Cc1ccc([C@H]2C[C@@H](n3cc(C4CC4)nn3)[C@H](O)CN2CC2CCCCC2)cc1 do in these assays?
GLP1R inv ag: inactive; ClpP mod: inactive; GLP-1R agonist: inactive; HEK293 tox: inactive

How did Cc1cccc(NC(=O)c2ccc(F)c(S(=O)(=O)N3CCN(c4ccc(F)cc4)CC3)c2)c1 do in these assays?
GLP1R inv ag: inconclusive; ClpP mod: inactive; HEK293 tox: inactive

How did Cc1cc(OCc2nn[nH]n2)c2c3c(c(=O)oc2c1)CCCC3 do in these assays?
GLP1R inv ag: inactive; ClpP mod: 6.3µM; GLP-1R agonist: inactive; HEK293 tox: inactive; ClpP validation: 27µM

Results for CNC(=O)Oc1ccc(-c2cn3cc(Cl)ccc3n2)cc1 ?
GLP1R inv ag: inactive; ClpP mod: 8.9µM; GLP-1R agonist: inactive; HEK293 tox: inactive; ClpP validation: inconclusive

Results for Cc1ccc(OP(=O)(NCc2ccccc2)Oc2ccc(C)cc2)cc1 ?
GLP1R inv ag: 7.1µM; ClpP mod: inconclusive; GLP-1R agonist: inactive; HEK293 tox: inactive

Results for COc1ccccc1NC(=O)c1oc2ccccc2c1NC(=O)c1ccccc1C(F)(F)F ?
GLP1R inv ag: inactive; ClpP mod: inactive; HEK293 tox: inactive; ClpP validation: 31µM

Results for Cc1ccc(C)c(N2CCN(C(=O)C3CCN(Cc4nc(-c5cccc(Cl)c5)oc4C)CC3)CC2)c1 ?
GLP1R inv ag: inactive; ClpP mod: inconclusive; HEK293 tox: inactive

Results for CC1(C)C/C(=N\NC(=S)Nc2ccccc2F)c2cc(O)ccc2O1 ?
GLP1R inv ag: inconclusive; GLP-1R agonist: inactive; HEK293 tox: inconclusive

What do the screens show for `Cc1cc(OCCCN2CCC(C(O)(c3ccccc3)c3ccccc3)CC2)ccc1Br`?
GLP1R inv ag: inconclusive; ClpP mod: inactive; GLP-1R agonist: inactive; HEK293 tox: inconclusive

Results for COc1ccc(SC[C@H](C)CN2CC[C@H](C(C)(C)C)CCC2=O)cc1 ?
GLP1R inv ag: inconclusive; ClpP mod: inactive; GLP-1R agonist: inactive; HEK293 tox: inconclusive

What do the screens show for `CN1C(C(=O)Nc2cccc(O)c2)=CC(c2cccs2)=NS1(=O)=O`?
GLP1R inv ag: inactive; ClpP mod: inactive; GLP-1R agonist: inactive; HEK293 tox: inconclusive

Screening results from PubChem.
